The values below come from article PMC4336329 (PLoS ONE, 2015).

Screen size: about 310,000 compounds; about 14,000 (4.5%) showed an effect of 50% or more. The effect is printed as a negative number. The full list was thinned out, with strong results kept by preference.
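Note: peak tail current of the secondary pulse compared with the same well before compound.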

The test deals with human ether-à-go-go-related gene (hERG) potassium channel (human, UniProt Q12809). The test can be described thus: primary screen, population patch clamp on CHO cells stably expressing hERG; higher = less effect of the substance.
Chain of human ether-à-go-go-related gene (hERG) potassium channel (Q12809 whole entry, looked up): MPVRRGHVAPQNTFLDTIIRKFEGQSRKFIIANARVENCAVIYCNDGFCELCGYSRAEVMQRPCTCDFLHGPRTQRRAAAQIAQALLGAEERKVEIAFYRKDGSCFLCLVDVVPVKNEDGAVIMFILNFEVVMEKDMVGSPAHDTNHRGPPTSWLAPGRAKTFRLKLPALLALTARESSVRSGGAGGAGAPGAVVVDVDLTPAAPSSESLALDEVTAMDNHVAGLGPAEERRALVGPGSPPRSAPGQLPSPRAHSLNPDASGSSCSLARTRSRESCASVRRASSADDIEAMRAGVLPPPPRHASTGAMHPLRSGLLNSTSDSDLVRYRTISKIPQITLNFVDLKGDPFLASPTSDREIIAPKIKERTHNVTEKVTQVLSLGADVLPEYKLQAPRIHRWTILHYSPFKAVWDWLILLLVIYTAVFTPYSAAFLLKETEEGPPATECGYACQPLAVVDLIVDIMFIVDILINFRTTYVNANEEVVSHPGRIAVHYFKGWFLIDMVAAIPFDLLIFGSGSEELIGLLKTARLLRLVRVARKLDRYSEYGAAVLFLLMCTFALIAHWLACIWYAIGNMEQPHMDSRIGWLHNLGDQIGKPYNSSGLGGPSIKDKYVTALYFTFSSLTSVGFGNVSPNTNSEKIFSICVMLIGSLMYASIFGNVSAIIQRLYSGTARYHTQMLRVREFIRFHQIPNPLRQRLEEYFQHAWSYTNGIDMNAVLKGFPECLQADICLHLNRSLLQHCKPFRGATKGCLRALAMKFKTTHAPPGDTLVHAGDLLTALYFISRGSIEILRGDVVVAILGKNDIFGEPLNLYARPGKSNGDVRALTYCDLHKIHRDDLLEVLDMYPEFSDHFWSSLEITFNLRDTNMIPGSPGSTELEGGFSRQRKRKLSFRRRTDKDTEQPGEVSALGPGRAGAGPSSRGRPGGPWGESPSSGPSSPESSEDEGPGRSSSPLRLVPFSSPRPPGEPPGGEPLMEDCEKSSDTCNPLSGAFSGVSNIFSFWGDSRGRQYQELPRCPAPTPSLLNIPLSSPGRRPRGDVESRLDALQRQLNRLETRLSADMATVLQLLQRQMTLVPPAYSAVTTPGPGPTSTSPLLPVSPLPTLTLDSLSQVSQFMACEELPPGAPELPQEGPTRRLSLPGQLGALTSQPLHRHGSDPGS
As to `COc1cccc(C2=CC(c3ccc(N(C)C)cc3)n3ncnc3N2)c1` (centres unmarked), the “hERG current change (%, negative = inhibition) at 10uM” value is -1.72%.

For the compound `COC(=O)c1ccc(N=Cc2c(C(F)(F)F)[nH][nH]c2=O)cc1`, the “hERG current change (%, negative = inhibition) at 10uM” value is 27.2%. As for `Cc1ccc(C(=O)NCC(=O)O)s1`, the figure is 23.8%; as for `COc1ccc(CCC(=O)N2CC(C)OC(C)C2)cc1` (centres unmarked), 5.02%.

Turning to `CCOc1ccc(CNC(=O)c2ccc(Sc3ccc(C)cc3)c(NC(C)=O)c2)cc1`, the “hERG current change (%, negative = inhibition) at 10uM” value is -4.85%.

With `Cc1onc(COc2ccccc2O)c1Br`, the “hERG current change (%, negative = inhibition) at 10uM” value is reported as 11.2%. `COc1cccc(C(=O)C2CCCN(Cc3cccc(C)n3)C2)c1` (centres unmarked): the “hERG current change (%, negative = inhibition) at 10uM” value was -53.4%. Next, `OCC(CO)(CO)n1cnnn1`: 12.3%; `COc1ccccc1CNC(=O)CCS(=O)(=O)c1ccc2c(c1)CC(C)N2C(=O)C1CC1` (centres unmarked): 15%; `CCN(CC(=O)NCc1ccc(F)cc1)C(=O)COc1ccc(C)c(C)c1`: -53.6%. As for `O=C(Cn1c(=O)n2ncnc2c2c3c(sc21)CCCC3)c1ccccc1`, the figure is -20.1%. As for `O=C(NCCc1c[nH]c2ccccc12)/C(=C\c1ccco1)NC(=O)c1ccco1`, the figure is -21.3%; as for `Brc1cc2c(cc1/C=N/Nc1nc(N3CCCC3)nc(N3CCOCC3)n1)OCO2`, -51.3%.

Turning to `O=C(Nc1cccc(C(F)(F)F)c1)C1CCCN1S(=O)(=O)c1cccc2cccnc12` (centres unmarked), the “hERG current change (%, negative = inhibition) at 10uM” value came to -12.4%.

For the compound `Cc1ccccc1N1CCN(CCCN2C(=O)C3CCCCN3C2=O)CC1` (centres unmarked), the “hERG current change (%, negative = inhibition) at 10uM” value stood at -9.54%. As to `Cc1ccc(S(=O)(=O)N2CCCC(C)C2)cc1` (centres unmarked), the “hERG current change (%, negative = inhibition) at 10uM” value was 12.9%.

`CCCOc1ccc(C(O)C(CN2CCOCC2)c2ccccc2)cc1.Cl` (centres unmarked): the “hERG current change (%, negative = inhibition) at 10uM” value is on record as 1.07%. Next, `COc1cccc(N2CCN(C3CC(=O)N(c4ccc(Cl)c(Cl)c4)C3=O)CC2)c1` (centres unmarked): -0.0262%; `Cc1cc(C)n(-c2nc(SCC(=O)O)c3c4c(sc3n2)COC(C)(C)C4)n1`: 2.48%; `CC(C)N1CCc2c(sc(NC(=O)Cc3ccccc3)c2C#N)C1.Cl`: -16%. As for `CCCn1ncc(CN2CCC(N3CCC(C(=O)N4CCOCC4)CC3)CC2)c1C`, the figure is 14.4%. As for `CCN(CC)C(=O)CSc1nc2c(sc(=S)n2-c2ccccc2)c(=O)n1Cc1ccco1`, the figure is -78.7%; as for `COCc1cc(=O)[nH]c(Sc2c(-c3ccccc3)c3ccc(Cl)cc3[nH]c2=O)n1`, 20.4%. As to `Cc1cc(/N=C/C=C2\N(C)c3ccccc3C2(C)C)n(CCC#N)n1`, the “hERG current change (%, negative = inhibition) at 10uM” value is recorded as -29.8%. Take `CCN(C(=O)COc1ccccc1)c1nnc(-c2cccnc2)s1`: the “hERG current change (%, negative = inhibition) at 10uM” value was 8.69%. As for `O=C(Cc1cccs1)N1CCN(c2ccc(F)cc2)CC1`, the figure is -4.82%; as for `CCOC(=O)C1CCCN(C(=O)c2cc(-c3ccc(F)cc3)nc3ccccc23)C1` (centres unmarked), -33.8%. Regarding `CCN(CC)c1ccc(-c2sc(Nc3ccccc3)n[n+]2-c2ccc(F)cc2)cc1.[Cl-]`, the “hERG current change (%, negative = inhibition) at 10uM” value is -71.6%. Take `N=c1c2c(ncn1CCCO)Oc1ccc3ccccc3c1C2c1ccccc1` (centres unmarked): the “hERG current change (%, negative = inhibition) at 10uM” value is on record as -53.6%. As for `CC[N+](C)(C)CC/C=C1/c2ccccc2Sc2ccc(Cl)cc21.[Br-]`, the figure is -25.3%. Next, `O=C(Nc1cccnc1)c1ccc(N2CCOCC2)c([N+](=O)[O-])c1`: 21.7%; `CCOC(=O)C1(CCc2ccccc2)CCN(Cc2ccc(NC(C)=O)cc2)CC1`: -76.6%; `CC1=C(C(=O)Nc2ccccc2)C(c2ccco2)C(C#N)=C(SCC(N)=O)N1` (centres unmarked): -3.31%. As for `Br.CC(=O)Nc1ccc(-c2csc(N/N=C\c3ccncc3)n2)cc1`, the figure is 4.43%.

Consider `CC1CCc2c(nc3sc4c(c3c2N)CCCC4)C1` (centres unmarked), for which the “hERG current change (%, negative = inhibition) at 10uM” value turned out to be -11.5%. As for `O=C(c1cc(-c2cccnc2)nc2ccc(Cl)cc12)N1CCN(S(=O)(=O)c2cccs2)CC1`, the figure is -4.28%. As for `CCn1c(C(=O)N2CCC(C(=O)NCc3cccs3)CC2)cc2sccc21`, the “hERG current change (%, negative = inhibition) at 10uM” value is -63%. On to `COc1ccccc1NC(=S)NNC(=O)c1c(Cl)c(C)nn1C`, for which the “hERG current change (%, negative = inhibition) at 10uM” value is on record as 32.8%. As for `CCC1CCCCN1CCCNC(=O)c1cn(C)c2ccc(S(=O)(=O)N3CCOCC3)cc2c1=O` (centres unmarked), the figure is 21.3%; as for `CC(=O)c1ccc(-n2cc(C#N)c(=O)[nH]c2=O)cc1`, 18.9%. With `CCOc1ccc(CN(C)C(C)C(=O)NCc2ccccc2)cc1` (centres unmarked), the “hERG current change (%, negative = inhibition) at 10uM” value is -54.8%. As for `Cc1ccc(CNC(=O)CCC(=O)N2CC(C)Oc3ccccc32)cc1` (centres unmarked), the figure is -28%; as for `COc1ccc(NC(=O)CN(c2ccccc2F)S(=O)(=O)c2ccc(C)cc2)cc1`, 10.6%. Regarding `Cc1cccc2cc(C(c3nnnn3Cc3ccccc3)N3CCN(c4ccccc4)CC3)c(=O)[nH]c12` (centres unmarked), the “hERG current change (%, negative = inhibition) at 10uM” value was -29.1%.

For `O=C(CSc1nc2c(sc3ccccc32)c(=O)n1Cc1ccco1)NCC1CCCO1` (centres unmarked), the “hERG current change (%, negative = inhibition) at 10uM” value is -13.9%. As for `Cc1nc2nc(NC(=O)c3ccco3)nn2c(C)c1Cl`, the “hERG current change (%, negative = inhibition) at 10uM” value is reported as -1.18%. For `Cc1ccc(C(=O)COc2cc(O)c3c(=O)cc(-c4ccccc4)oc3c2)cc1`, the “hERG current change (%, negative = inhibition) at 10uM” value amounted to 24.6%. Next, `CCN(C(=O)COC(=O)CCC(=O)c1cccs1)c1c(N)n(Cc2ccccc2)c(=O)[nH]c1=O`: -4.97%; `CCn1c(SCc2nc3ccccc3[nH]2)nnc1-c1ccc(OC)cc1`: -1.72%.

In the case of `CC(C)C(NC(=O)c1ccccc1NC(=O)c1ccco1)C(=O)O` (centres unmarked), the “hERG current change (%, negative = inhibition) at 10uM” value is on record as -14.1%. As for `O=C(Nc1cccc(S(=O)(=O)N2CCOCC2)c1)C(c1ccccc1)N1CCCCC1` (centres unmarked), the figure is -37.9%; as for `CCCNC(=O)c1onc(CSc2cccc(OC)c2)c1C(=O)NCCC`, -7.12%. As for `COc1ccccc1N1CCN(c2ncnc3sc(C(=O)NCC4CCCO4)c(C)c23)CC1` (centres unmarked), the figure is -5%; as for `COc1cccc2sc(N(CCCN(C)C)C(=O)C(c3ccccc3)c3ccccc3)nc12.Cl`, -72.7%; as for `COc1cccc(-c2nc(CS(=O)(=O)CC(=O)N3CCN(C)CC3)c(C)o2)c1`, 8.02%.

Consider `Cc1ccc(S(=O)(=O)N2CCN(C(=O)Cc3ccccc3)CC2)cc1C`, for which the “hERG current change (%, negative = inhibition) at 10uM” value is recorded as -2.97%.
